Reference: the supplement of paper PMC6555819

What was measured:
Assay in all cases: PBM binding z-score (relative to random genomic background probes); higher = stronger binding; sequences stand for … in GC…GCGATTGACAGCGTAGAATGAAGG
[1] = tested on: FXR:RXRa (NR concentration 270 nM, RXRa partner concentration 90 nM)
Method in brief: (§1)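 Custom Agilent 4×180K protein-binding microarrays carried double-stranded probes, each with a 34-nt variable region. These regions held direct-repeat seeds, single-nucleotide variants, half-site ablations and random human genomic background sequences. Ligand-free nuclear receptor dimers were incubated on the arrays for 1 h, antibodies against each partner (one per run) detected binding, and scanned fluorescence was regression-normalized. Binding z-scores take the random background probes as reference.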

[2] = tested on: LXRa:RXRa (NR concentration 270 nM, RXRa partner concentration 90 nM)
Method in brief: as §1

[3] = tested on: LXRa homodimer (NR concentration 270 nM)
Method in brief: as §1

[4] = tested on: LXRb:RXRa (NR concentration 270 nM, RXRa partner concentration 90 nM)
Method in brief: as §1

[5] = tested on: LXRb homodimer (NR concentration 270 nM)
Method in brief: as §1

[6] = tested on: PPARa:RXRa (NR concentration 270 nM, RXRa partner concentration 90 nM)
Method in brief: as §1

[7] = tested on: PPARg:RXRa (NR concentration 180 nM, RXRa partner concentration 90 nM)
Method in brief: as §1

[8] = tested on: PPARg:RXRa 270nM:90nM, anti-RXR (NR concentration 270 nM, RXRa partner concentration 90 nM)
Method in brief: as §1

[9] = tested on: PPARg:RXRa 30nM:10nM, anti-RXR (NR concentration 30 nM, RXRa partner concentration 10 nM)
Method in brief: as §1

[10] = tested on: PPARg:RXRa 90nM:30nM, anti-RXR (NR concentration 90 nM, RXRa partner concentration 30 nM)
Method in brief: as §1

Sequence	PBM binding z-score [1]	PBM binding z-score [2]	PBM binding z-score [3]	PBM binding z-score [4]	PBM binding z-score [5]	PBM binding z-score [6]	PBM binding z-score [7]	PBM binding z-score [8]	PBM binding z-score [9]	PBM binding z-score [10]
GATACAGTGTCAAGGCCAGAGTACGCGTATTGAT	-0.101	-0.189	-0.775	-0.147	-0.421	0.43	0.593	0.129	-0.172	-0.0433
GCTATTTGGTCAGTAAAAGGTCACACACCGGTCG	3.6	4.54	5.27	4.71	1.54	4.7	3.46	4.72	2.76	4.46
CCTTACTGGTCACTCCAGGTTATAGCATCGGAGT	0.959	4.64	1.95	1.39	0.798	0.503	0.265	0.0704	0.0345	0.0913
CGAATTAGGTCAAGGACAGTGAATCTCCGCACGC	4	2.54	0.286	1.97	0.123	4.92	6.8	6.22	3.82	5.57
TGAATGAGGTCATAAGATCAGGGAACGTTGCAAA	7.31	5.47	0.779	4.4	1.39	5.96	6.96	6.58	4.09	6.04
TAGCCTAGGTGAGATCGGGCCAGTATACGCTATA	-0.31	-0.533	-0.692	-0.901	-0.702	-0.453	0.201	-0.291	-0.335	-0.319
GGAAAGAGGGCATTCGAGTTGATAGCATGGCGAT	1.74	2.82	0.148	1.13	0.213	1.92	0.905	1.19	0.366	0.958
TGACCAAGGTGAAAGGTCGTTGATGCACGCCTTG	3.6	2.98	0.293	2.62	-0.814	5.24	8.5	7.41	6.27	7.51
CCTCGGCGGACAGAAGGTCAGAGCTGTCCGCTTT	1.18	1.29	-0.126	0.771	-1.09	1.64	-0.606	0.898	-0.662	-0.0722
TCTTGTATATCAATAGAGGTTAAGAAAGTGCGCT	0.889	3.66	0.646	1.74	0.472	1.77	0.559	1.69	3.02	2.45
TCTTGTAGATCAACAGAAGGTTAAGAAAGATCGA	0.396	1.11	0.0845	0.953	-0.0831	1.27	0.104	1.35	2.82	2.04
TCATATAGGTAAAGGTGATAGTCGAACGATATGA	0.212	0.601	-0.19	0.539	-0.129	2.02	2.72	3.48	3.92	3.51
GATACAGGGTCAGCTAGAGGCCAGAGTCTGGAAA	4.63	2.79	-0.316	2.18	-0.91	4.47	3.57	3.41	0.796	2.27
ATCTCTAAGTAACCAAGTTCAGTGAATGCCGAAC	0.436	0.569	0.843	0.518	0.349	0.397	-0.15	0.228	0.371	0.352
ACAAGTTGGTCAGCTGAGGTCACACACAATTCGG	3.12	3.24	2.34	3.77	0.506	3.78	2.28	2.38	0.435	1.74
TCTATTAGTTGAGTAGGGCAACCGAAACAGCGGA	0.117	-0.0688	-0.201	0.0431	0.0555	0.964	0.351	1.65	3.14	2.23
ATCTCAAGGTAACAAGTTCAGTGAAAGAGAGGAC	1.2	1.29	0.665	0.971	0.9	1.4	0.619	1.08	0.731	1.03
GCGACTGCGGCAAAGCAGGTTACCATAAGGTTGG	-0.436	-0.494	-0.713	-0.429	-1.51	0.0395	0.3	-0.534	-0.785	-0.92
GCTATTAGCTGAAAGGGCAACCGAATGATTCTCG	0.0536	0.222	-0.091	0.372	-0.619	1.19	1.15	2.72	0.859	2.07
CCTGCTATGTCAATGGTCAGCTAAAGCAGCTCGC	-0.419	-0.17	-0.882	-0.227	-0.272	-0.207	0.344	1.53	-0.198	0.923
ATATGTAGGTTATCGGGTCATTGAGTTTGCGCAT	3.15	3.21	1.69	2.94	1.33	4.75	7.4	6.33	3.44	5.94
TCTATTAGTTGAGGGGCAACCGACGAGTCCGTTT	0.999	0.876	0.028	1.41	0.923	1.18	0.143	1.75	3.58	2.71
AGAACGAGGGCTCGCTGAGTTGATAGCAGAGTAG	-0.628	-0.88	-0.835	-0.918	-1.31	-0.747	0.239	-0.824	-0.528	-0.552
GCGACTGGGGCTTCAGCAGGTTACCATAACTTAA	-0.296	-0.21	-0.373	0.63	-0.572	0.478	-0.166	-0.624	-0.435	-0.762

Sequence	PBM binding z-score [1]	PBM binding z-score [2]	PBM binding z-score [3]	PBM binding z-score [4]	PBM binding z-score [5]	PBM binding z-score [6]	PBM binding z-score [7]	PBM binding z-score [8]	PBM binding z-score [9]	PBM binding z-score [10]
ATCTCTAGGTAAAAGTTCAGTGATTCCCGAGGAT	0.618	1.07	1.4	0.613	0.691	4.08	7.48	7.11	7.32	8.09
GCTAGTTAGTCAGTAAAAGGTCACACACCGGTCG	3.12	4.12	4.46	3.91	0.32	4.56	3.96	5.48	3.89	5.04
GCTAGTTGGTCAGTATAAGGTCACACACCGGTCG	3.04	2.87	3.48	2.64	0.601	3.23	1.38	2.09	0.612	1.37
CCTTACGGGTCACTGACAAGTTATAGCATTTGGA	5.46	3.31	0.0997	3.2	0.134	4.9	4.26	4.4	1.41	3.45
GCTCGGAGGACAAGGTCCGAGCTTTGTCCGTAGA	-0.694	-0.575	-1.02	-1.07	-1.61	-0.595	-1.19	-0.67	-1.34	-1.09
CCGAGTAGGTTATGGGGCACTCAGGCAACGGTGA	0.104	0.294	-0.464	0.136	-0.707	2.08	3.55	4.33	2.45	4.11
CCTTACGGGTCACTCCAGGTTATAACATCGGAGT	4.88	7.46	2.11	5.8	0.0817	4.74	3.9	3.91	1.29	2.8
TAGCCTAGGTCATTAAGGGGCCAGTATAGAAAGC	3.58	3.35	0.285	2.67	0.552	3.21	1.75	2.07	0.301	1.11
CTCGAAAGGTCGTGCTCTGGTGAGTATACCAAAC	4.94	3.65	0.255	3.52	0.0875	4.94	2.33	3.59	0.836	2.12
CGAACTAGGTCATCCAGGAAAGTGAATACATTGA	4.43	2.64	0.469	2.15	0.453	5.01	7.91	6.29	4.25	5.91
TAGCCTGGGTCATTGGGCCAGTATAGTACGCATC	3.3	1.88	-0.677	1.36	-0.556	4.11	3.81	3.62	0.89	2.1
TCATATATGTAAACAGGTGAAAGTCCGTAAGTTA	0.999	1.09	0.211	1.51	0.115	1.84	1.67	2.97	3.81	3.19
CCCAGTAGGTTATGGGGCATTCAGGCAACGGTGA	0.192	0.622	-0.205	-0.0107	-0.618	2.63	5.2	5.47	4.14	5.66
TCATATAGGTAAACAGATGAAAGTCCGTAAGTTA	1.23	0.739	0.342	0.86	-0.0548	1.14	1.36	2.08	3.81	3.18
TAGCCTAGGTCATTAGGCCAGTATAGTACGCATC	3.64	2.91	0.7	1.88	0.111	3.31	3.34	3.34	1.05	2.14
AGAATGATGTTACCAAAGATCAGGGAAACGCTTG	-0.399	0.968	-0.229	-0.18	-0.38	-0.0184	0.652	0.26	0.0901	0.313
TTTCGGAGGACACGAAGGTCAGAGCTTTCCAGAG	1.83	1.7	0.81	1.61	-0.442	2.12	0.582	1.32	0.325	0.593
CCGACTCGGGCAAGGTTACCATAACGCACAGCCA	-0.303	0.69	-0.249	0.349	-1.13	0.95	1.01	0.916	-0.148	-7.81e-07
GCTGCTAGATCAGGTTGGTCAGCTAACGGGTACG	-0.615	-0.876	-0.323	-0.953	-0.822	-1.19	-0.285	-1.02	-0.624	-0.926
CGTCCAAGGTCAAACGTCAGTGAAGAGATGACGG	7.81	5.85	1.39	4.54	1.77	6.06	5.95	6.15	3.64	5.2
CCGACTGGGGCAAATGTTACCATACTCAGTACGA	0.0667	-0.122	0.0319	0.411	-0.698	2.25	4.31	5.16	3.62	5.18
CCTCGGAGGAGAGAAGGTCAGAGCTGTCCGCTTT	0.811	0.874	-0.155	0.734	-0.806	1.62	-0.501	0.307	-0.994	-0.582
ATACCAAGGTGATCGTGAGGTCCTTGATACTAAC	0.569	-0.0765	-0.204	0.177	-0.319	0.562	0.44	0.0314	-0.102	-0.134
ATCTCTAGGTAAAAGTTCCGTGAATCCCGAGGAT	0.485	0.395	-0.0221	-0.0121	0.845	1.5	2.36	4.22	2.6	3.7
